From PubChem BioAssay
CF NFkB block: inhibitors of PAF-induced NF-kB signaling, primary screen, cell-based, GFP fluorescence, uHTS; KKLEB NF-kB-GFP reporter, GFP fluorescence overnight; 360,000 tested, 0.86% active; inhibition, % at 5 µM;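 active = at least 50% inhibition at 5 µM, scaled per plate between neutral and stimulator controls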;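 also: PAF is a Pseudomonas aeruginosa culture filtrate used as stimulus; plate controls were PAF-stimulated DMSO wells for no effect and unstimulated DMSO wells for full effect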
PAX8 reporter: inhibitors of PAX8-driven TPO luciferase reporter, primary screen, RMG-I cells, single concentration; 360,000 tested, 1.2% active; SteadyGlo, 24 h; AID 652154, 2013; inhibition, % at 12.6 µM;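 active = mean replicate inhibition at least 60% with every replicate also reaching 60%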;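 also: luciferase light reporting Pax8 driven TPO promoter activity; plate controls were median of neutral control wells for no effect and mitoxantrone controls for full effect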
LGR2 antag: inhibitors of bursicon-induced LGR2 CRE-luciferase signal, primary screen, cell-based, HEK293, CRE-luciferase reporter, bursicon stimulation; AID 720647, 2013; inhibition, % at 9.99 µM; bursicon-stimulated, 4 h; 380,000 tested, 0.35% active;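 active = drop in luminescence signal, shown as inhibition above about 50% in the replicate tests, limit read from the data, passing the limit was not always enough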;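 also: agonist challenge used bursicon conditioned medium at about half maximal strength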
Shn3 inh set2: reduction of Shn3 3'UTR firefly luciferase signal, primary screen, Schnurri-3 inhibitor project, cell-based, Clone20 osteoblasts, set 2; Clone20 osteoblast Shn3 3'UTR firefly luciferase, 24 h; 360,000 tested, 0.52% active; inhibition, % at 12.5 µM;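 active = mean inhibition of at least 75% with every replicate also reaching 75%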;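 also: 0% = median of neutral control wells and 100% = pilot-screen positive control compound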
EWS-Fli inh: EWS/Fli-driven NR0B1 reporter inhibitors, primary screen, A673 cells, NR0B1 luciferase, luminescence, MLPCN library. viability-normalised. inhibition, % at 12.6 µM. 350,000 tested, 0.67% active. AID 651661, 2012;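 active = mean inhibition of at least 50% after viability correction, with every replicate also passing that limit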;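 also: firefly luciferase signal divided by Alamar Blue viability fluorescence both relative to DMSO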
KKLEB cytotox: cytotoxicity in KKLEB CF airway cells, primary screen, cytotoxicity control for CF NF-kB inhibitor project, cell-based, uHTS, fluorescence assay plates; activity change (cytotoxicity), % at 5 µM; 360,000 tested, 0.36% active; KKLEB CF airway cells viability, ATPlite luminescence, overnight; active compounds read low; cells stimulated with P. aeruginosa culture filtrate;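 active = corrected activity change at or below -50% at 5 µM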
* marks the source's active call; other numbers are inactive results; ? = inconclusive; . = no result shown; ! = not active in a repeat. Only some compounds are listed: those with a hit (about 2% of all), similar ones and a draw of the others.

SMILES | CF NFkB block | PAX8 reporter | LGR2 antag | Shn3 inh set2 | EWS-Fli inh | KKLEB cytotox
COc1cccc(C#Cc2ccc([C@@H]3[C@@H](CO)N(C(=O)C4CCCC4)[C@H]3C#N)cc2)c1 | . | . | 16.1 | . | 32.3 | .
CCCCCCCCCCCCCCCC[n+]1ccc(C(N)=O)cc1 | 62.6* | 111.3* | 15.7 | 68.6 | . | -69.0*
Cn1cc(C(=O)c2ccc(Cl)cc2Cl)cc1C(=O)N/N=C(\N)COc1ccc(F)cc1 | 14.7 | . | . | -4.8 | . | -9.2
O=C1c2ccccc2C(=O)c2[nH]c(=O)[nH]c21 | 95.7* | 91.5* | 34.9 | 70.5 | 4.4 | -41.8
O=C(CCl)Nc1cn(-c2ccccc2)nc1-c1ccccc1 | 46.3 | -24.6 | . | -17.3 | 16.8 | -70.7*
COc1ccc(-c2cc(=O)c3c(OC)c(OC)c(OC)c(OC)c3o2)cc1OC | 16.1 | 3.2 | -8.5 | -3.8 | -8.0 | 25.8
C[C@H](CO)N1C[C@H](C)[C@@H](CN(C)Cc2ccncc2)Oc2ccc(NC(=O)Nc3ccc(C(F)(F)F)cc3)cc2CC1=O | . | 89.8* | 4.4 | . | . | .
CN(C)C(=O)[C@@H]1[C@@H](CO)[C@@H]2Cn3c(cccc3=O)[C@H]1N2CC1CCCC1 | . | -3.0 | 2.7 | . | . | .
CCOc1ccccc1NC(=O)c1ccc(C(=O)Nc2ccccc2OCC)nc1 | 3.5 | 39.7 | 1.0 | 23.3 | -4.7 | 2.1
C[C@@H]1CN([C@@H](C)CO)C(=O)c2cc(NC(=O)Cc3ccccc3)ccc2O[C@@H]1CN(C)C(=O)Nc1ccc(F)cc1 | . | 13.2 | 10.1 | . | 8.0 | .
Cc1ccc(S(=O)(=O)Nc2ccc3c(c2)C(=O)N([C@@H](C)CO)C[C@H](C)[C@H](CN(C)S(=O)(=O)c2ccccc2)OCCCC[C@H](C)O3)cc1 | . | 67.1* | 8.9 | . | 11.6 | .
Cc1ccc(-c2csc3nc4c5ccccc5c(NCCCN(C)C)nn4c(=O)c23)cc1 | 10.7 | 19.8 | ? | 25.5 | 25.0 | -59.7*
C[C@@H]1CCCCO[C@H](CN(C)C(=O)Nc2ccc(C(F)(F)F)cc2)[C@@H](C)CN([C@@H](C)CO)C(=O)c2cc(NC(=O)Nc3ccccc3)ccc2O1 | . | 93.4* | 8.2 | . | -10.8 | .
Cc1nc(Nc2nc(CSc3nc4ccccc4[nH]3)cc(=O)[nH]2)nc2ccccc12 | 30.7 | 101.6* | 82.1* | 77.6 | . | 13.5
CCN(C[C@H]1[C@@H](c2ccccc2)[C@@H](CO)N1C(=O)COC)S(C)(=O)=O | . | -0.3 | -12.8 | . | 2.6 | .
C=C1CC2C(CCC3(C)C2CCC3(O)C(C)=O)C2(C)CCC(=O)C=C12 (stereo unspecified) | 29.8 | ? | 38.7 | 14.4 | 17.6 | -11.1
C=CS(=O)(=O)c1ccc(Oc2ccc(S(=O)(=O)C=C)cc2)cc1 | 98.6* | 98.0* | 101.6* | 95.7* | 52.6* | -55.9*
CN(C)C(=O)C[C@H]1C[C@H]2c3cc(NC(=O)C4CCOCC4)ccc3O[C@H]2[C@@H](CO)O1 | . | -1.7 | 19.7 | . | -4.7 | .
C[C@H]1CN([C@@H](C)CO)C(=O)c2cc(C3=CCCCC3)cnc2O[C@H]1CN(C)C(=O)c1ccccn1 | . | -24.6 | 9.5 | . | -25.3 | .
N#C[C@@H]1[C@H](c2ccc(C#Cc3cccc(F)c3)cc2)[C@@H](CO)N1C(=O)C1CC1 | . | 9.5 | 53.9* | . | ? | .
C[C@@H]1CN([C@@H](C)CO)S(=O)(=O)c2ccc(-c3cccnc3)cc2O[C@H]1CN(C)Cc1cncnc1 | . | . | -12.7 | . | 3.7 | .
COc1ccc([C@H]2CC(=O)C=C(c3cc(C)ccc3OC)C2)cc1 | 14.0 | 18.8 | 13.9 | -3.1 | 59.9* | -16.8
O=C(NC(Nc1ncc(S(=O)(=O)c2ccc([N+](=O)[O-])cc2)s1)(C(F)(F)F)C(F)(F)F)c1ccc(Cl)cc1 | 49.5 | 76.2* | . | 23.2 | . | -55.2*
COc1ccc(-c2c[n+]3c(n2-c2ccccc2)SCC3)cc1 | 5.4 | 7.4 | . | . | 12.8 | 5.2
CCN(CC)CCNc1ccnc2cc(Cl)ccc12 | 0.7 | . | -4.0 | 22.7 | 7.8 | -7.1
SMILES | CF NFkB block | PAX8 reporter | LGR2 antag | Shn3 inh set2 | EWS-Fli inh | KKLEB cytotox
CCCCCCCNC(=O)C1(CC2CC(c3cccc(Br)c3)=NO2)CCNCC1 (stereo unspecified) | 25.6 | 80.3* | . | 90.9* | 40.8 | -23.2
C[C@H]1CN([C@@H](C)CO)S(=O)(=O)c2ccc(-c3cccnc3)cc2O[C@@H]1CN(C)CC1CC1 | . | . | . | . | -17.6 | .
C/C(=N\NC(=O)c1cc(C)nc2ccccc12)c1ccccn1 | -58.0 | 25.7 | 9.4 | 95.5* | 40.4 | 11.0
C[C@@H]1CCCCO[C@@H](CN(C)CC2CCCCC2)[C@H](C)CN([C@@H](C)CO)C(=O)c2cc(NC(=O)Nc3ccc(C(F)(F)F)cc3)ccc2O1 | . | 17.2 | 5.9 | . | 76.2* | .
COc1ccc(NC(=O)C2(C)Cc3c(-c4ccc5c(c4)OCO5)ccnc3O2)cc1 (stereo unspecified) | 28.5 | 28.5 | -0.9 | 2.7 | 53.3* | -21.1
O=C(c1cnccn1)N1C[C@H]2[C@@H](c3ccccc31)[C@@H](CO)N2Cc1ccccc1Cl | . | 0.4 | -3.6 | . | -4.0 | .
c1ccc2c(C3=NNC(=NC4CCCCC4)SC3)c[nH]c2c1 | -7.1 | -19.7 | -50.2 | -16.7 | -1.4 | -4.4
C/C=C/c1ccc2c(c1)O[C@H](CN(C)C(=O)Nc1ccccc1)[C@H](C)CN([C@H](C)CO)S2(=O)=O | . | . | -5.7 | . | 8.6 | .
CC(=O)n1cc(N(C(=O)CCl)c2ccc(Cl)cc2)c2ccccc21 | 98.1* | . | . | 56.6 | . | -93.6*
CC=Cc1ccc2n(c1=O)C[C@H]1[C@H](CO)[C@@H](C(=O)NCCc3ccncc3)[C@@H]2N1CCC(F)(F)F (mixture of isomers) | . | -6.3 | 14.2 | . | -0.2 | .
CC(=O)N1CCCc2cc(S(=O)(=O)N3CCCC(C(=O)N4CCN(c5ccccc5)CC4)C3)ccc21 (stereo unspecified) | -0.6 | 33.8 | -1.2 | 82.8 | . | -2.3
CCc1ccc2nc(SCC(=O)Nc3ccccc3N3CCOCC3)c(C#N)cc2c1 | 6.2 | 36.5 | -3.3 | 4.7 | 58.6* | -7.4
COc1ccc(CN(CCC(c2ccccc2)c2ccc(OC(C)C)cc2)C(=O)CCl)cc1OC (stereo unspecified) | 80.7* | 4.9 | -7.6 | -0.4 | . | -85.2*
CC(C)(C)NC(=O)NC(=O)CN1CCN(c2ccc(O)cc2)CC1 | -13.0 | 9.7 | 4.4 | 86.7* | 4.4 | 5.2
C[C@H](CO)N1C[C@H](C)[C@@H](CN(C)C(=O)Cc2ccccc2)OCCCC[C@H](C)Oc2ccc(NC(=O)Nc3ccc(C(F)(F)F)cc3)cc2C1=O | . | 87.0* | -21.4 | . | 10.7 | .
C[C@@H]1CN([C@@H](C)CO)C(=O)Cc2cc(NC(=O)CCCCCC(=O)Nc3ccccc3N)ccc2O[C@@H]1CN(C)Cc1ccc(C(F)(F)F)cc1 | . | 90.2* | -3.8 | . | 34.0 | .
